# Test results taken from PubChem BioAssay (NCATS).
# Records with an inconclusive call do not appear. Calls of active or inactive are those of the source. The call rests on the fitted dose curve; in most records, active means well fitted cell-killing curve with a large enough effect; inconclusive means small, poorly fitted or top-dose-only effect, or effect the other way; inactive means flat fitted curve, though single readings scatter.
# Assay: Cell Viability - HUV-EC-C (AID 542); further: nearly all actives have a fitted effect of over 35% in size
# Conditions: HUV-EC-C endothelial cell viability, qHTS; series mostly up to 92.2 µM
# From the text: NIH Chemical Genomics Center [NCGC]
# NIH Molecular Libraries Screening Centers Network [MLSCN]
# National Institutes of Environmental Health Sciences [NIEHS]
# National Toxicology Program [NTP]
# We have developed a 1536-well cell-based assay for quantitative high throughput screening (qHTS) against a number of cell lines to determine in vitro cytotoxicity of small molecules. This particular assay uses the HUV-EC-C cell line which is derived from normal human vascular endothelial cells.
# NCGC Assay Protocol Summary:
# The CellTiter-Glo luminescent cell viability assay (Promega) is a homogeneous method to measure the number of viable cells in culture. The end point readout of this assay is based on quantitation of intracellular ATP, an indicator of metabolic activity, using the luciferase reaction. Luciferase catalyzes the oxidation of beetle Luciferin to oxyluciferin and light in the presence of ATP. The luminescent signal is proportional to amount of ATP present.
# Using the CellTiter-Glo luminescent cell viability assay, the amount of cellular ATP was measured in the HUV-EC-C cell line with complete culture medium following compound treatment for 40 hours. The assay was performed in opaque white Kalypsys 1536-well plates. In the screen, tamoxifen and doxorubicin were used as positive controls. Library compounds were measured for their ability to cause acute toxicity in the cell line, as reflected by a decrease in intracellular ATP levels, in a concentration-dependent manner. […] AC50 values were determined from concentration-response data modeled with the standard Hill equation.
# qHTS protocol for CellTiter Glo HUV-EC-C cellular assay
# [Step] [Parameter] [Value] [Description]
# 1. Reagent; 5 uL; 1000 HUV-EC-C cells/well
# 2. Time; 5 hr; 37 °C incubation
# 4. Controls; 23 nL; Tamoxifen 0.34 uM to 100 uM & Doxorubicin 0.02 nM to 100 uM
# 5. Time; 40 hr; 37 °C incubation
# 6. Reagent; 5 uL; CellTiter Glo reagent
# 7. Time; 20 min; Room Temperature
# 8. Detection; Luminescence; Viewlux plate reader
# Keywords: cell viability, cytotoxicity, HUV-EC-C cell line, luminescence, NTPHTS, NTPHTS_NCGC, NIEHS, EPA, DSSTox, MLSMR, MLSCN, NIH Roadmap, qHTS, NCGC
row,SMILES,outcome
1,O[C@@H]([C@H](O)[C@@H](O)CBr)[C@@H](O)CBr,inactive
2,O=S(=O)(O)c1ccccc1,inactive
3,CCC(C)c1ccccc1O (stereo not given),inactive
4,Cc1c(N=C=O)cccc1N=C=O,inactive
5,C=C(C)C1CC=C(C)C(O)C1 (stereo not given),inactive
6,CCCCCCCCCCCCCCC1CO1 (stereo not given),inactive
7,COc1ccc2nc(N)sc2c1,inactive
8,C=Cc1ccccc1Cl,inactive
9,CCCCCCCCCCCCCC(=O)O,inactive
10,Clc1cc(Cl)c(Cl)cc1Cl,inactive
11,c1ccccc1,inactive
12,CC12CCC(CC1=O)C2(C)C (stereo not given),inactive
13,CCC(O)OC(O)CC (stereo not given),inactive
14,Cc1ccccc1C,inactive
15,c1ccc2c(c1)[nH]c1ccccc12,inactive
16,C[C@H](CCC(=O)O)[C@H]1CC[C@H]2[C@@H]3CC[C@@H]4C[C@H](O)CC[C@]4(C)[C@H]3CC[C@]12C,inactive
17,O=[N+]([O-])c1cccc(Cl)c1Cl,inactive
18,CCCCCCCCCCCC(=O)O,inactive
19,CCO[Si](CCCN)(OCC)OCC,inactive
20,Cc1ccc([N+](=O)[O-])c(C)c1,inactive

row,SMILES,outcome
1,CCCN(CCC)C(=O)SCC,inactive
2,c1ccc2c(c1)c1cccc3ccc4cccc2c4c31,inactive
3,C=CCc1ccc(OC)c(OC)c1,inactive
4,COc1cc(/C=C/c2ccccc2)oc(=O)c1,inactive
5,O=NO,inactive
6,CN(C)C=O,inactive
7,COC(=O)c1ccc(C=O)cc1,inactive
8,O=C1CCc2ccccc2O1,inactive
9,O=C(O)c1ccccc1,inactive
10,OCCNCCO,inactive
11,C1OCOCO1,inactive
12,Nc1ccc(Cl)cc1Cl,inactive
13,COC(=O)c1ccc(C)cc1,inactive
14,COCC(=O)O,inactive
15,CN(C)CCCCCCN(C)C,inactive
16,C/C=C\c1ccc(OC)cc1,inactive
17,CC1=C2[C@H](/C=C(\C)C(=O)O)CC[C@@H](C)[C@H]2CC1,inactive
18,COC(=O)CCCCC(=O)OC,inactive
19,CC(C)=CCCC(C)CCO (stereo not given),inactive
20,NC1=NC(S)C2N=CN=C2N1 (stereo not given),inactive
